From PubChem
This is a sample that favours compounds with a hit; in the whole collection about 10% have one here.
ELG1 DNA repair = inhibitors of ELG1-dependent DNA repair in HEK293T cells; Potency, µM (top dose mostly 46.1 µM), without a hit: at the highest dose activity change, negative = inhibition, usual class: inhibitors; actives 2.3% (n = 330,000); HEK293T ELG1-luciferase reporter, luminescence, 16 h; DNA damage induced by 5-fluorouridine; also: % is scaled to controls: 0 for no effect and ±100 for the full control effect; nearly all actives have a fitted effect of over 55% in size
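Overnight (16 hr) co-exposure of 2,000 cells/well to 5-fluorouridine and compound at 37 °C preceded detection. Luciferase was quantified via ONE-Glo luminescence; loss of signal denotes inhibition.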
VP16 counter = counter-screen for ROR gamma inhibitors: Gal4-VP16 reporter; actives 3.5% (n = 310,000); Potency, µM (top dose mostly 53.6 µM), for inactives: at the top dose activity, negative = inhibition, most hits filed as inhibitors; AID 2546; Drosophila S2 Gal4-VP16 UAS-luciferase, luminescence, 20 h;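 also: Gal4-VP16 expression switched on by copper sulfate through the metallothionein promoter; % is scaled to controls: 0 for no effect and ±100 for the full control effect; nearly all actives have a fitted effect of over 50% in size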
RORgamma inh = blocks mouse ROR gamma transcriptional activity; P51450; Potency, µM (titrated, usually from 53.6 µM), for inactives: top-dose activity change, negative = inhibition, actives largely listed as inhibitors; actives 5.4% (n = 310,000); Drosophila S2 Gal4-RORgamma UAS-luciferase reporter, 20 h; also: % is scaled to controls: 0 for no effect and ±100 for the full control effect; nearly all actives have a fitted effect of over 60% in size
Target sequence (P51450 whole entry, looked up, the tested form may be a part): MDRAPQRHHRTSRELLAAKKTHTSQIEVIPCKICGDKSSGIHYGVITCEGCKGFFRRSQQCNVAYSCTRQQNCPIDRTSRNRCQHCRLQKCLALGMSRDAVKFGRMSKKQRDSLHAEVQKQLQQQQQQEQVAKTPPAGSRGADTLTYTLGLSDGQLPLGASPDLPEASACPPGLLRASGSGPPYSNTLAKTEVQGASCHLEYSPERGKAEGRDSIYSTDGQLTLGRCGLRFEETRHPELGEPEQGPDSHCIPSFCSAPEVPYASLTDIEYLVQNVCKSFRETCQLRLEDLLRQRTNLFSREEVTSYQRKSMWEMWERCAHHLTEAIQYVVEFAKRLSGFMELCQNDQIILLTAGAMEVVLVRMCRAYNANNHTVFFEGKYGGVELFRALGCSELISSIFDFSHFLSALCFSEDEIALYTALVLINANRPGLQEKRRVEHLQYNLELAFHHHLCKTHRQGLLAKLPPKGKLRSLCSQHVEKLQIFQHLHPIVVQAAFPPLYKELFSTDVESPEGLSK
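Using a luciferase readout, inhibitors were identified by reduced reporter activity in Drosophila cells coexpressing a copper-inducible Gal4–ROR gamma fusion and UAS-driven Photinus luciferase, incubated 20 hr after 700 uM copper sulfate.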
SW480 rereplic = DNA re-replication induction in SW480 cells | Potency, µM (titrated, usually from 46.1 µM), for the others: at the top dose re-replication activation, actives largely listed as activators | SW480 DNA re-replication, Hoechst DNA content imaging, 48 h | AID 624297 | actives 1.8% (n = 340,000); also: % of control where 0% means no effect; nearly all actives have a fitted effect of over 55% in size
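Compounds, transferred as 23 nL by pin tool, were incubated with cells for 48 hr; DNA content per nucleus was then quantified by Hoechst staining and fluorescence plate imaging.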
MCF10A rerep = DNA re-replication induction in MCF 10a cells. MCF 10A DNA re-replication, Hoechst nuclear intensity, 48 h. Potency, µM (series often up to 46.1 µM), for inactives: at the top dose activity, positive = re-replication, hits mostly activators. AID 624296. actives 2.9% (n = 350,000); also: % of control where 0% means no effect; nearly all actives have a fitted effect of over 50% in size
Starred values were filed as active, the others as inactive; ? = inconclusive; . = no result shown; [ ] = remark or other dose. Calls follow the shape of the dose curve; as a rule, active = well fitted curve in the direction sought with a large enough effect; inconclusive = small, poorly fitted or top-dose-only effect, or another doubt; inactive = no such curve, though single readings can be large; an effect the other way counts as inactive or inconclusive. Potency is read from the fitted curve at half-maximal effect.

SMILES | ELG1 DNA repair | VP16 counter | RORgamma inh | SW480 rereplic | MCF10A rerep
C=CCn1c(SCc2c(C)noc2C)nc2sc3c(c2c1=O)CCCC3 | 18µM* | 6% | -22% | ? | 9.2µM*
O=C(NCc1ccccn1)C1CN(S(=O)(=O)c2ccccc2)CCN1S(=O)(=O)c1ccccc1 (stereo unspecified) | 2% | -7% | 11µM* | -3% | -4%
Cc1ccc(S(=O)(=O)N2CCN(C(=O)C(C)Cn3nc(C)c(C)c3C)CC2)cc1 (stereo unspecified) | 2% | 5% | -3% | -1% | -3%
Cc1c(CCC(=O)NCC(=O)NCC(=O)O)c(=O)oc2cc3oc4c(c3cc12)CCCC4 | 0% | -12% | -24% | ? | 0%
COC(=O)c1cc(OC(=O)CCc2ccc(OC)c(OC)c2)cc(C(=O)OC)c1 | 2% | -8% | -16% | -2% | -9%
COC(=O)c1cc(NC(=O)c2ccccc2)c(=O)oc1C | ? | 20% | -2% | -136% | -2%
O=S(=O)(/C(=C\c1ccc(C(F)(F)F)cc1)c1nc2ccccc2[nH]1)c1ccccc1 | . | . | . | 2.3µM* | ?
N#CC(C#N)=C1C=CC=CN1/C(=C\c1ccco1)C(=O)c1ccccc1 | ? | 1.8µM* | 5µM* | ? | 2.6µM*
CCOCCCn1c(=NC(C)=O)c(C#N)cc2c(=O)n3ccccc3nc21 | 0% | -2% | -1% | 7.3µM* | 2.6µM*
Cc1cccc(Nc2nc(N3CCOCC3)nc(N3CCOCC3)n2)c1 | 7.3µM* | 0% | 30% | 28% | 5%
Cc1cc(C)c(C(=O)NNC(=O)c2cccnc2)c(C)c1 | 0% | 2% | 18% | -8% | 2%
COc1ccc(C2=NOC(C)(c3nnc(Cc4ccccc4)o3)C2)cc1 (stereo unspecified) | . | . | . | -9% | 14%
CC(Sc1nc2ccccc2c(=O)n1C)C(=O)N(C)C1CCCCC1 (stereo unspecified) | -8% | . | . | -5% | ?
CCCCn1c(-c2csc(C(C)C)c2)n[nH]c1=S | 2% | ? | 4µM* | -10% | -4%
O=C(/C=C/c1ccc2c(c1)OCCCO2)c1ccccc1O | ? | ? | ? | -5% | ?
Cc1cccc(C(=O)NNC(=O)c2ccc(Cl)cc2)c1O | ? | -66% | ? | ? | -2%
COC(=O)c1c(NC(=O)COC(=O)c2ccc(O)cc2)sc2c1CCCCC2 | ? | 18µM* | ? | ? | 13µM*
Cc1ccc(CNc2nc3ccccc3n2C)cc1 | ? | ? | 10µM* | -1% | ?
Cc1cc(C)cc(NC(=S)NC(=O)C2CC2)c1 | 7% | 6.3µM* | 7.1µM* | 4% | 1%
COc1cc(NC(=O)c2ccc(S(=O)(=O)N(C)c3ccccc3)cc2)cc(OC)c1 | 23µM* | . | . | -32% | 2%
N/C(Cc1ccc(Cl)cc1Cl)=N\OC(=O)Cc1ccccc1 | 19% | ? | -36% | ? | 2%
CCCn1c(C)nc2cc(Cl)c(N3CCN(c4nc(-c5ccc(C)cc5)cs4)CC3)cc21 | -18% | ? | 4.5µM* | 1% | ?
COC(=O)C(=C/C(C)=C/c1cccs1)C(=O)OC | -15% | -12% | ? | ? | ?
O=C(CSCc1ccccc1Br)N/N=C/c1ccc(OCC(=O)N2CCCCC2)cc1 | 26µM* | 2% | ? | . | 1%
NC(=O)c1ccc(N=Nc2c(-c3ccccc3)[nH]n(-c3ccccc3)c2=O)cc1 | ? | 7% | 6% | . | .
Cc1ccccc1-n1c(C)cc(/C=C2/C(=N)N3C(c4ccccc4)=CSC3=NC2=O)c1C | -7% | -13% | 2% | 14µM* | ?
O=C(CN1CCC(Cc2ccccc2)CC1)NCCc1ccc(F)cc1 | -3% | -3% | 9% | ? | ?
CCC(Oc1ccc(F)cc1)C(=O)N1CCCCCCC1 (stereo unspecified) | -7% | -5% | 8% | -9% | 0%
